This excerpt belongs to a sample that is enriched for hits.
NOMO-1 viab = NOMO-1 AML cell viability reduction, primary screen, STK33 inhibitor project, CellTiter-Glo luminescence; NOMO-1 AML viability, 72 h; hit rate 7.5% among 37,000; inhibition, % (concentration not given with the values); in the data active means inhibition above about 80%; inconclusive means no clear call, values can overlap the other calls
U2OS ROS induce = ROS inducers in U2OS cancer cells, primary screen, cell-based, H2DCF-DA fluorescence; U2OS ROS induction; ROS induction (% of piperlongumine), % at 10 µM; hit rate 2% among 46,000; AID 624156, 2012; in the data active means ROS induction above about 79%, passing the limit was not always enough; inconclusive means no clear call, values can overlap the other calls;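 further: 0% = DMSO vehicle median and 100% = reference compound median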
Active calls of the source: *; ? = inconclusive; · = no result shown.

SMILES | NOMO-1 viab | U2OS ROS induce
CCCN(CCC)S(=O)(=O)c1ccc(C(=O)Nc2ccc3sc(SC)nc3c2)cc1 | · | 167.9*
C[C@@H]1CN([C@H](C)CO)C(=O)c2cccc(NC(=O)C3CCCCC3)c2O[C@H]1CN(C)Cc1ccc(C(F)(F)F)cc1 | 103.7* | 5.2
Cc1ccc(S(=O)(=O)c2ccc(C)cc2)cc1 | -1.6 | -0.8
CCOC(=O)c1nc2ccccc2c(=O)n1/N=C/c1cc(Cl)cc(Cl)c1O | 101.4* | -4.8
COc1ccc(NC(=O)Nc2cccc3c2O[C@H](CN(C)Cc2ccc(Cl)c(Cl)c2)[C@H](C)CN([C@H](C)CO)C3=O)cc1 | 58.9 | 7.7
C[C@@H]1CN([C@H](C)CO)C(=O)c2cccc(NC(=O)NC3CCCCC3)c2O[C@H]1CN(C)C(=O)Nc1ccc(C(F)(F)F)cc1 | 8.1 | -1.6
C[C@@H]1CN([C@H](C)CO)C(=O)Cc2cc(NC(=O)Nc3ccc(C(F)(F)F)cc3)ccc2O[C@@H]1CN(C)Cc1ccc(-c2ccccc2)cc1 | 114.3* | 7.7
O=C(NO)c1cccc(C(=O)N/N=C/c2cc(O)ccc2O)c1 | · | 106.6*
O=C(CC1(O)C(=O)N(Cc2ccc(Cl)cc2)c2ccc(Cl)cc21)c1ccc2c(c1)OCCO2 (stereo not drawn) | 129.4* | 12.9
CC(C)(C)NC(=O)c1ccc2c3c(onc13)-c1ccccc1C2=O | 113.9* | 245.1*
Cc1cc2c(c(=O)n1Cc1ccccn1)C(c1ccccc1)C(C#N)=C(N)O2 (stereo not drawn) | 17.9 | 10.0
COc1ccc(NC(=O)Nc2ccc3c(c2)CC(=O)N([C@H](C)CO)C[C@@H](C)[C@@H](CN(C)S(=O)(=O)c2c(C)noc2C)O3)cc1 | 42.5 | -7.9
CC(=O)OC1C(C)OC(OC2C(CO)OC(OC(=O)[C@]34CCC(C)(C)CC3C3=CCC5[C@@]6(C)CC[C@H](OC7OC(CO)C(OC8OC(CO)C(OC9OCC(O)C(O)C9O)C(O)C8O)C(O)C7O)[C@@](C)(CO)C6CC[C@@]5(C)[C@]3(C)CC4)C(OC3OC(C)C(O)C(O)C3O)C2O)C(O)C1O (stereo partly drawn) | · | 5.3
COc1ccc(CN(C)C[C@H]2Oc3ccc(NC(=O)Nc4ccc(OC)cc4)cc3CC(=O)N([C@@H](C)CO)C[C@H]2C)cc1 | 1.4 | 0.2
CC1=CC(=O)C2C(C)(C)CCC[C@]2(C)[C@@]1(O)CCc1ccoc1 (stereo partly drawn) | 95.8* | 15.0
COc1cccc(C2CC(C(F)(F)F)n3ncc(C(=O)NCc4cccnc4)c3N2)c1 (stereo not drawn) | -6.1 | 100.7*
CCOc1cccc2c(C)nc(Nc3nc4c(c(=O)[nH]3)CCCC4)nc12 | 121.4* | ·
C[C@H](CO)N1C[C@H](C)[C@H](CN(C)Cc2ccc(Cl)c(Cl)c2)Oc2ccc(NC(=O)Nc3ccccc3)cc2C1=O | 113.4* | 10.7
CC(C)NC(=O)Nc1ccc2c(c1)CC(=O)N([C@@H](C)CO)C[C@H](C)[C@@H](CN(C)Cc1ccncc1)O2 | 27.2 | 13.6
C[C@H]1CN([C@@H](C)CO)C(=O)c2cc(NC(=O)Nc3ccc(C(F)(F)F)cc3)ccc2O[C@@H]1CN(C)Cc1ccc(C(=O)O)cc1 | -22.6 | 6.9
COC(=O)c1cccc(NC(=O)CN(c2ccc(Br)c(C)c2)S(C)(=O)=O)c1C | 36.4 | -2.5
Cc1ccc(S(=O)(=O)N(C)C[C@@H]2Oc3c(NS(=O)(=O)c4ccccc4)cccc3C(=O)N([C@@H](C)CO)C[C@@H]2C)cc1 | -4.0 | 25.1
O=c1c2ccccc2nc(CSc2nnc(-c3ccco3)n2-c2ccccc2)n1-c1ccccc1Cl | 14.9 | ·
C[C@H]1CN([C@@H](C)CO)C(=O)Cc2cc(NC(=O)NC3CCCCC3)ccc2O[C@@H]1CN(C)S(=O)(=O)c1cn(C)cn1 | -22.7 | 108.8*
C[C@@H]1CN([C@H](C)CO)C(=O)c2cccc(NS(=O)(=O)c3cn(C)cn3)c2O[C@@H]1CN(C)Cc1ccncc1 | -23.6 | -6.0
SMILES | NOMO-1 viab | U2OS ROS induce
O=c1[nH]c(-c2ccccc2)nnc1/C=C(\O)c1cccs1 | 19.2 | 10.7
O=C(CCN1C(=O)c2ccccc2C1=O)Nc1ccc(Nc2ccccc2)cc1 | 70.2 | ·
C[C@H](CO)N1C[C@H](C)[C@H](CN(C)S(=O)(=O)c2ccc(Cl)cc2)Oc2c(NC(=O)Nc3ccc(F)cc3)cccc2C1=O | 92.7* | ?
CC1CCCC[C@H]2C(=O)C=C[C@H](O)[C@@H]2CC(=O)O1 (stereo partly drawn) | 108.0* | 63.2
C[C@@H]1CCCCO[C@@H](CN(C)C)[C@@H](C)CN([C@H](C)CO)C(=O)c2cc(NC(=O)Nc3ccccc3)ccc2O1 | 107.8* | 5.6
COC(CNc1ncnc2c1c(-c1ccccc1)cn2-c1ccc(C)cc1)OC | · | 55.6
C[C@@H]1CCCCO[C@H](CN(C)Cc2ccc(Cl)c(Cl)c2)[C@@H](C)CN([C@H](C)CO)C(=O)c2cc(NC(=O)CCCCCC(=O)Nc3ccccc3N)ccc2O1 | 125.7* | 35.4
COC(=O)c1cccc(NC(=O)CN(c2cccc(F)c2)S(C)(=O)=O)c1C | 97.6* | ·
C[C@H](CO)N1C[C@H](C)[C@H](CN(C)CC2CC2)Oc2c(NC(=O)Nc3ccc(C(F)(F)F)cc3)cccc2C1=O | 43.8 | -2.2
COc1ccc(NC(=O)N(C)C[C@H]2Oc3ccc(NS(=O)(=O)c4ccc(OC)cc4)cc3CC(=O)N([C@H](C)CO)C[C@H]2C)cc1 | 13.1 | 81.4*
COc1ccc([Si](C)(C)[C@@H]2[C@@H](CCn3cc([C@H](O)c4ccccc4)nn3)O[C@]3(C(=O)N(Cc4ccc(N5CCC5=O)cc4)c4ccccc43)[C@H]2C)cc1 | · | 57.6
Cc1ccc(S(=O)(=O)N(C)C[C@H]2Oc3ccc(NC(=O)Cc4ccccc4)cc3C(=O)N([C@H](C)CO)C[C@@H]2C)cc1 | 37.5 | 4.1
CCOC(=O)CN1C(=O)S/C(=C/c2ccc3c(c2)n(C)c(=O)n3C)C1=O | · | 0.4
COc1ccc(S(=O)(=O)N(C)C[C@H]2OCCCC[C@@H](C)Oc3ccc(NC(=O)NC4CCCCC4)cc3C(=O)N([C@H](C)CO)C[C@@H]2C)cc1 | 24.4 | 34.2
C[C@@H]1CN([C@@H](C)CO)C(=O)Cc2cc(NS(=O)(=O)c3ccc(Cl)cc3)ccc2O[C@@H]1CN(C)Cc1ccc(-c2ccccc2)cc1 | 22.2 | 4.5
COc1ccc(NC(=O)c2ccccc2NC(=O)COc2cccc([N+](=O)[O-])c2)cc1 | 1.6 | 4.2
C[C@@H]1CN([C@H](C)CO)C(=O)c2cc(NC(=O)Nc3ccccc3)ccc2O[C@H]1CN(C)Cc1ccc(C(=O)O)cc1 | 4.7 | -1.8
CC#CCc1cc2ccccc2c(=O)o1 | 21.2 | 3.9
CC1CCc2c(sc3ncnc(NCCc4nc5ccccc5[nH]4)c23)C1 (stereo not drawn) | 96.6* | ·
COc1cc(C(Nc2ccccn2)c2cc(Cl)c3cccnc3c2O)cc(Br)c1O (stereo not drawn) | 47.9 | ·
COCCCNC(=O)[C@@]1(Sc2ccc(C)cc2)CC(=O)N(C2CCCCC2)[C@@H]1c1ccc(CO)cc1I | · | 37.9
COc1cccc(/C=C2/NC(=O)N(Cc3ccc(F)cc3)C2=O)c1 | · | -11.9
CCOc1ccc(NC(=O)Cn2cc([N+](=O)[O-])cn2)cc1 | -14.4 | ·
C[C@H]1CN([C@@H](C)CO)C(=O)c2cc(NC(=O)Nc3ccc(F)cc3)ccc2O[C@@H]1CN(C)Cc1ccc(Cl)c(Cl)c1 | 21.8 | 20.2
